Source: article PMC11062922 (Nature Chemical Biology, 2023)
Read-outs that look alike come from different tables or passages of the source.

Tested on: AAK1
Conditions: read-out: apparent Kd, n = 1

For Lestaurtinib, the potency estimated from few doses (compound concentrations:100 nM and 1000 nM (sheet 'Lestaurtinib' of Supplementary Table 1),run:Lestaurtinib_02339_R2,Plate:MR001) was 85.5 nM, the potency estimated from few doses (compound concentrations:100 nM and 1000 nM (sheet 'Lestaurtinib' of Supplementary Table 1),run:Lestaurtinib_02339_R3,Plate:MR001) was 53.3 nM and the potency estimated from few doses (compound concentrations:100 nM and 1000 nM (sheet 'Lestaurtinib' of Supplementary Table 1),run:Lestaurtinib_02364_R3,Plate:MR002) was 69.8 nM. The potency estimated from few doses (compound concentrations:100 nM and 1000 nM (sheet 'Lestaurtinib' of Supplementary Table 1),run:Lestaurtinib_02367_R1,Plate:MR003) was 65.4 nM, the potency estimated from few doses (compound concentrations:100 nM and 1000 nM (sheet 'Lestaurtinib' of Supplementary Table 1),run:Lestaurtinib_02367_R2,Plate:MR003) was 78.3 nM and the potency estimated from few doses (compound concentrations:100 nM and 1000 nM (sheet 'Lestaurtinib' of Supplementary Table 1),run:Lestaurtinib_02367_R3,Plate:MR003) was 77.2 nM. For the same substance, the potency estimated from few doses (compound concentrations:100 nM and 1000 nM (sheet 'Lestaurtinib' of Supplementary Table 1),run:Lestaurtinib_02381_R1,Plate:MR004) was 66.8 nM, the potency estimated from few doses (compound concentrations:100 nM and 1000 nM (sheet 'Lestaurtinib' of Supplementary Table 1),run:Lestaurtinib_02381_R3,Plate:MR004) was 45.5 nM and the potency estimated from few doses (compound concentrations:100 nM and 1000 nM (sheet 'Lestaurtinib' of Supplementary Table 1),run:Lestaurtinib_02407_R1,Plate:MR005) was 63.9 nM. The potency estimated from few doses (compound concentrations:100 nM and 1000 nM (sheet 'Lestaurtinib' of Supplementary Table 1),run:Lestaurtinib_02407_R2,Plate:MR005) was 53.3 nM, the potency estimated from few doses (compound concentrations:100 nM and 1000 nM (sheet 'Lestaurtinib' of Supplementary Table 1),run:Lestaurtinib_02407_R3,Plate:MR005) was 73.1 nM and the potency estimated from few doses (compound concentrations:100 nM and 1000 nM (sheet 'Lestaurtinib' of Supplementary Table 1),run:Lestaurtinib_02422_R2,Plate:MR006) was 18.9 nM. It also gave a potency estimated from few doses (compound concentrations:100 nM and 1000 nM (sheet 'Lestaurtinib' of Supplementary Table 1),run:Lestaurtinib_02422_R3,Plate:MR006) of 72.2 nM, a potency estimated from few doses (compound concentrations:100 nM and 1000 nM (sheet 'Lestaurtinib' of Supplementary Table 1),run:Lestaurtinib_02437_R2,Plate:MR007) of 69.6 nM and a potency estimated from few doses (compound concentrations:100 nM and 1000 nM (sheet 'Lestaurtinib' of Supplementary Table 1),run:Lestaurtinib_02438_R1,Plate:MR008) of 74.4 nM. It also gave a potency estimated from few doses (compound concentrations:100 nM and 1000 nM (sheet 'Lestaurtinib' of Supplementary Table 1),run:Lestaurtinib_02438_R2,Plate:MR008) of 72.4 nM, a potency estimated from few doses (compound concentrations:100 nM and 1000 nM (sheet 'Lestaurtinib' of Supplementary Table 1),run:Lestaurtinib_02443_R1,Plate:MR009) of 59.8 nM and a potency estimated from few doses (compound concentrations:100 nM and 1000 nM (sheet 'Lestaurtinib' of Supplementary Table 1),run:Lestaurtinib_02443_R2,Plate:MR009) of 72.4 nM. It also gave a potency estimated from few doses (compound concentrations:100 nM and 1000 nM (sheet 'Lestaurtinib' of Supplementary Table 1),run:Lestaurtinib_02473_R1,Plate:MR010) of 56.2 nM, a potency estimated from few doses (compound concentrations:100 nM and 1000 nM (sheet 'Lestaurtinib' of Supplementary Table 1),run:Lestaurtinib_02473_R3,Plate:MR010) of 40.1 nM and a potency estimated from few doses (compound concentrations:100 nM and 1000 nM (sheet 'Lestaurtinib' of Supplementary Table 1),run:Lestaurtinib_02482_R1,Plate:MR011) of 62.4 nM. The potency estimated from few doses (compound concentrations:100 nM and 1000 nM (sheet 'Lestaurtinib' of Supplementary Table 1),run:Lestaurtinib_02482_R2,Plate:MR011) was 81.9 nM, the potency estimated from few doses (compound concentrations:100 nM and 1000 nM (sheet 'Lestaurtinib' of Supplementary Table 1),run:Lestaurtinib_02482_R3,Plate:MR011) was 69.5 nM and the potency estimated from few doses (compound concentrations:100 nM and 1000 nM (sheet 'Lestaurtinib' of Supplementary Table 1),run:Lestaurtinib_02487_R1,Plate:MR012) was 45.5 nM. The potency estimated from few doses (compound concentrations:100 nM and 1000 nM (sheet 'Lestaurtinib' of Supplementary Table 1),run:Lestaurtinib_02487_R2,Plate:MR012) was 64.8 nM, the potency estimated from few doses (compound concentrations:100 nM and 1000 nM (sheet 'Lestaurtinib' of Supplementary Table 1),run:Lestaurtinib_02487_R3,Plate:MR012) was 70.8 nM and the potency estimated from few doses (compound concentrations:100 nM and 1000 nM (sheet 'Lestaurtinib' of Supplementary Table 1),run:Lestaurtinib_02496_R1,Plate:MR013) was 93.7 nM. The potency estimated from few doses (compound concentrations:100 nM and 1000 nM (sheet 'Lestaurtinib' of Supplementary Table 1),run:Lestaurtinib_02496_R2,Plate:MR013) was 80.9 nM, the potency estimated from few doses (compound concentrations:100 nM and 1000 nM (sheet 'Lestaurtinib' of Supplementary Table 1),run:Lestaurtinib_02566_R1,Plate:MR014) was 85.4 nM and the potency estimated from few doses (compound concentrations:100 nM and 1000 nM (sheet 'Lestaurtinib' of Supplementary Table 1),run:Lestaurtinib_02566_R2,Plate:MR014) was 74.9 nM. It also gave a potency estimated from few doses (compound concentrations:100 nM and 1000 nM (sheet 'Lestaurtinib' of Supplementary Table 1),run:Lestaurtinib_02572_R1,Plate:MR015) of 46 nM, a potency estimated from few doses (compound concentrations:100 nM and 1000 nM (sheet 'Lestaurtinib' of Supplementary Table 1),run:Lestaurtinib_02572_R2,Plate:MR015) of 79.8 nM and a potency estimated from few doses (compound concentrations:100 nM and 1000 nM (sheet 'Lestaurtinib' of Supplementary Table 1),run:Lestaurtinib_02572_R3,Plate:MR015) of 95.8 nM. The potency estimated from few doses (compound concentrations:100 nM and 1000 nM (sheet 'Lestaurtinib' of Supplementary Table 1),run:Lestaurtinib_02577_R1,Plate:MR016) was 58.2 nM, the potency estimated from few doses (compound concentrations:100 nM and 1000 nM (sheet 'Lestaurtinib' of Supplementary Table 1),run:Lestaurtinib_02577_R2,Plate:MR016) was 52.8 nM and the potency estimated from few doses (compound concentrations:100 nM and 1000 nM (sheet 'Lestaurtinib' of Supplementary Table 1),run:Lestaurtinib_02577_R3,Plate:MR016) was 59.6 nM. It also gave a potency estimated from few doses (compound concentrations:100 nM and 1000 nM (sheet 'Lestaurtinib' of Supplementary Table 1),run:Lestaurtinib_02584_R1,Plate:MR017) of 83.9 nM, a potency estimated from few doses (compound concentrations:100 nM and 1000 nM (sheet 'Lestaurtinib' of Supplementary Table 1),run:Lestaurtinib_02584_R2,Plate:MR017) of 61 nM and a potency estimated from few doses (compound concentrations:100 nM and 1000 nM (sheet 'Lestaurtinib' of Supplementary Table 1),run:Lestaurtinib_02584_R3,Plate:MR017) of 88.2 nM. For the same substance, the potency estimated from few doses (compound concentrations:100 nM and 1000 nM (sheet 'Lestaurtinib' of Supplementary Table 1),run:Lestaurtinib_02601_R1,Plate:MR018) was 68.7 nM, the potency estimated from few doses (compound concentrations:100 nM and 1000 nM (sheet 'Lestaurtinib' of Supplementary Table 1),run:Lestaurtinib_02601_R3,Plate:MR018) was 47.3 nM and the potency estimated from few doses (compound concentrations:100 nM and 1000 nM (sheet 'Lestaurtinib' of Supplementary Table 1),run:Lestaurtinib_02606_R1,Plate:MR019) was 69.9 nM.
